Only some compounds are listed: those with a hit (about 4.2% of all), similar ones and a draw of the others.
AHR act: human AHR activation; P35869; AHR-responsive luciferase reporter cells, luminescence; activation, % at 5 µM; 320,000 compounds, 2.5% hits; in the data active = activation above about 47%
Target sequence (P35869 whole entry, looked up): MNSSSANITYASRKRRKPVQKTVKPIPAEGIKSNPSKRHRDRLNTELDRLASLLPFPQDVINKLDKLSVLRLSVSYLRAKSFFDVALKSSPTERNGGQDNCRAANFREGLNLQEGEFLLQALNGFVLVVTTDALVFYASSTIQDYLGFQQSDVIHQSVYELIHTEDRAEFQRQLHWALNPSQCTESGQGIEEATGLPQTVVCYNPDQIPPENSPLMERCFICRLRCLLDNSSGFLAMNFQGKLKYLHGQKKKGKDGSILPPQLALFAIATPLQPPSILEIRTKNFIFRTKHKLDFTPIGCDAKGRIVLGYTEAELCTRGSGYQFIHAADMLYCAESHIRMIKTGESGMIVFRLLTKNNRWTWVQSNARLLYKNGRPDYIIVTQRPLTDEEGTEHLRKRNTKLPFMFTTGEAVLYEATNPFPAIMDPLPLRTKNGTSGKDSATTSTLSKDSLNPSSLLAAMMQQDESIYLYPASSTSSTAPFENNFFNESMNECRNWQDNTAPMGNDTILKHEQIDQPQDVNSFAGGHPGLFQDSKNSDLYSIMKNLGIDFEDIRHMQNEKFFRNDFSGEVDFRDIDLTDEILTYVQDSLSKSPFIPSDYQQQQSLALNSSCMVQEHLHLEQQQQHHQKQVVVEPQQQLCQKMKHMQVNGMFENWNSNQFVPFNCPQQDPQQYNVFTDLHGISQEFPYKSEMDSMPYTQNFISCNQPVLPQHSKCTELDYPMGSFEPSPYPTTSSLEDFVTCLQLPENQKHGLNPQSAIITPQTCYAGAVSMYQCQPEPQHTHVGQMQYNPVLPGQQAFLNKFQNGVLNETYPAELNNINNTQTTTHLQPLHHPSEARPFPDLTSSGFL
esBAF inh: inhibitors of esBAF chromatin remodeling in mouse ES cells. Bmi1-luciferase knock-in reporter, 24 h; 100% = twice the neutral-well signal. reporter increase, % at 12.5 µM. 350,000 compounds, 2% hits; in the data active = activation above about 40%;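 note: a rise in the Bmi1 reporter signal indicates esBAF inhibition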
MITF TRPM1 HTS: MITF TRPM1 promoter activation in melanoma cells; SK-MEL-5 TRPM1-promoter luciferase, 24 h; % of positive control, neutral wells = 0; 300,000 compounds, 0.75% hits; activation, % at 12.5 µM;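 active = mean activation of at least 80% with every replicate also reaching 80%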
FXN GAA850 act: increases GAA850 frataxin promoter reporter activity | HEK293 lucGAA850 FXN promoter luciferase reporter, 24 h; percent of 10 µM SAHA response | activation, % at 6 µM | 360,000 compounds, 0.56% hits | AID 540364;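 active = activation above the average of all compounds screened plus 3 SD, cutoff fixed separately per campaign, cut at about 7.5% in these data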
Wnt act: Wnt/beta-catenin pathway activation. Wnt/beta-catenin reporter cell assay, activator, plate reader. activation, % at 9.35 µM. 300,000 compounds, 1.2% hits; in the data active = activation above about 30%, passing the limit was not always enough
Numbers stand for hits.

Cc1[nH]nc(NCCO)c1[N+](=O)[O-] was read as AHR act inactive, esBAF inh inactive, MITF TRPM1 HTS inactive, FXN GAA850 act inactive and Wnt act inactive.
Screening Cc1cccn2cc(-c3ccc(F)cc3)nc12 returned AHR act inactive, esBAF inh inactive, MITF TRPM1 HTS inactive, FXN GAA850 act inactive and Wnt act 55.
O=C1c2ccccc2CN1CCSC(=S)N1CCOCC1 was read as AHR act inactive, MITF TRPM1 HTS inactive, FXN GAA850 act inactive and Wnt act 41.
`Nc1nc(-c2ccc(Cl)cc2)nnc1-c1ccc(Br)cc1` gave AHR act inactive, esBAF inh 52, MITF TRPM1 HTS inactive, FXN GAA850 act inactive and Wnt act 51.
For CCn1c2ccccc2c2cc(NC(=O)COC(=O)c3cccc(S(=O)(=O)NC)c3)ccc21 the results were AHR act 100.1, esBAF inh inactive, MITF TRPM1 HTS inactive, FXN GAA850 act inactive and Wnt act inactive.
`COc1ccc(NC(=O)Nc2ccc3c(c2)C(=O)N([C@H](C)CO)C[C@@H](C)[C@H](CN(C)Cc2ccccc2)OCCCC[C@@H](C)O3)cc1` gave esBAF inh inactive.
For COc1ccc(S(=O)(=O)Nc2ccc3c(c2)C(=O)N([C@@H](C)CO)C[C@H](C)[C@H](CN(C)S(=O)(=O)c2cn(C)cn2)O3)cc1 the results were esBAF inh inactive.
COc1cccc2sc(NNC(=O)C3COc4ccccc4O3)nc12 (stereo not given) was read as AHR act inactive, MITF TRPM1 HTS inactive, FXN GAA850 act inactive and Wnt act inactive.
For C/C=C/c1ccc2c(c1)O[C@H](CN(C)C(=O)NC1CCCC1)[C@H](C)CN([C@@H](C)CO)S2(=O)=O the results were esBAF inh inactive.
For C[C@@H](NC(=O)C[C@@H]1CC[C@H]2[C@@H](COC[C@H](O)CN2C)O1)c1ccccc1 the results were esBAF inh inactive.
For CC1(C)CC(=O)C=C(Nc2ccc(Cl)c(Br)c2)C1 the results were AHR act 68, esBAF inh inactive, FXN GAA850 act inactive and Wnt act inactive.
`CCN(CC)c1ccc(NC(=O)C2CC3CCC2C3)cc1` (stereo not given) gave AHR act inactive, esBAF inh 47.7, MITF TRPM1 HTS inactive and FXN GAA850 act inactive.
`CCN1CCC2(CC1)C(C#N)=C(N)Oc1c2sc2nc(C)cc(C)c12` gave AHR act 63, esBAF inh inactive, MITF TRPM1 HTS inactive, FXN GAA850 act inactive and Wnt act inactive.
`COc1ccc([C@H]2Cc3cccc(O)c3C(=O)O2)cc1O` gave AHR act inactive, esBAF inh 55, MITF TRPM1 HTS inactive, FXN GAA850 act inactive and Wnt act inactive.
`CN(C)C(=S)N=Nc1[nH]c2ccccc2c1O` gave AHR act 64 and Wnt act inactive.
For Cc1ccc(C2=NNC(c3cccc(F)c3)S2)cc1 (stereo not given) the results were AHR act inactive, MITF TRPM1 HTS inactive, FXN GAA850 act inactive and Wnt act inactive.
Screening Cc1cc(C(=O)NC2=NCCS2)cs1 returned AHR act inactive, MITF TRPM1 HTS inactive and FXN GAA850 act inactive.
Screening Cc1cccc(/C=N/NC(=O)c2ccc(F)cc2)n1 returned AHR act inactive, esBAF inh inactive, MITF TRPM1 HTS inactive, FXN GAA850 act inactive and Wnt act inactive.
Screening Oc1ccc(/C=N/NC(=S)NC2CC3CCC2C3)cc1 (stereo not given) returned AHR act inactive, esBAF inh 47, MITF TRPM1 HTS inactive, FXN GAA850 act inactive and Wnt act inactive.
`O=C(c1cccs1)n1cc(C(=S)N2CCOCC2)c2ccccc21` gave AHR act inactive, esBAF inh inactive, MITF TRPM1 HTS inactive, FXN GAA850 act inactive and Wnt act 50.
For Cc1ccc(C(=O)c2cc3ccccc3o2)cc1[N+](=O)[O-] the results were AHR act inactive, esBAF inh 67.4, MITF TRPM1 HTS inactive, FXN GAA850 act inactive and Wnt act inactive.
CC(C)NC(=O)N[C@H]1C=C[C@@H](CC(=O)NCc2ccc(Oc3ccccc3)cc2)O[C@H]1CO was read as esBAF inh inactive.
CCC(=O)N(C)C[C@@H]1Oc2cc(C#Cc3ccncc3)ccc2S(=O)(=O)N([C@@H](C)CO)C[C@H]1C was read as esBAF inh inactive.
For CC(=O)NC[C@H]1[C@@H](c2ccc(-c3ccccc3)cc2)[C@H](CO)N1C(=O)C1CCC1 the results were esBAF inh inactive.
Screening Cn1c(=S)n(/N=C/c2ccc3c(c2)OCO3)c2ccccc21 returned AHR act 58, esBAF inh inactive, MITF TRPM1 HTS inactive and FXN GAA850 act inactive.
O=C(Nc1ccccc1)c1ncoc1-c1ccc(Cl)cc1 was read as AHR act 57, MITF TRPM1 HTS inactive, FXN GAA850 act inactive and Wnt act inactive.
For CCOc1ccccc1NC(=O)NC(C)c1ccc2c(c1)OCO2 (stereo not given) the results were AHR act 58.2, esBAF inh inactive, MITF TRPM1 HTS inactive, FXN GAA850 act inactive and Wnt act inactive.
C[C@@H]1CN([C@H](C)CO)C(=O)c2cc(NC(=O)Nc3ccccc3)ccc2O[C@@H]1CN(C)S(=O)(=O)c1ccccc1 was read as esBAF inh inactive.
For COc1cccc(S(=O)(=O)N2C[C@@H](O)COC[C@H]3O[C@@H](CC(=O)N4CCN(C)CC4)CC[C@@H]32)c1 the results were esBAF inh inactive.
`CCC(=O)N[C@@H]1CC[C@H](CCn2cc(CN(C)C)nn2)O[C@H]1CO` gave esBAF inh inactive.
`O=C1CC(c2ccc(O)c(O)c2)Oc2cc(O)cc(O)c21` (stereo not given) gave AHR act inactive, esBAF inh inactive, MITF TRPM1 HTS inactive, FXN GAA850 act inactive and Wnt act inactive.
CC(=O)Nc1cccc(-c2csc(Nc3ncccn3)n2)c1 was read as Wnt act 44.
`CNC[C@H]1Oc2ncc(-c3ccc(C)cc3)cc2C(=O)N([C@@H](C)CO)C[C@H]1C` gave esBAF inh inactive.
For COc1ccc(Nc2nc(-c3cccs3)cs2)cc1 the results were AHR act 49.2.
Screening COc1cccc(NC(=O)N[C@@H]2CC[C@H](CC(=O)Nc3ccc(-c4ccccc4)cc3)O[C@@H]2CO)c1 returned esBAF inh inactive.
`O=S(=O)(N[C@H]1CC[C@@H](CCn2cc(-c3cccnc3)nn2)O[C@H]1CO)c1ccccc1` gave esBAF inh inactive.
`C[C@@H]1CN([C@H](C)CO)C(=O)c2cc(NC(=O)Nc3ccc4c(c3)OCO4)ccc2O[C@@H](C)CCCCO[C@@H]1CN(C)S(=O)(=O)c1cn(C)cn1` gave esBAF inh 68.
CC(=O)c1ccc(NC(=O)CSCCO)cc1 was read as AHR act inactive, esBAF inh inactive, MITF TRPM1 HTS inactive and FXN GAA850 act inactive.
CN(C)C(=O)c1cccc(-c2csc(N3CCC(C(N)=O)CC3)n2)c1 was read as AHR act inactive and Wnt act inactive.
Screening CN(C)c1ccc(/C=N/OC(=O)Nc2ccccc2)cc1 returned AHR act inactive, esBAF inh inactive, MITF TRPM1 HTS inactive, FXN GAA850 act inactive and Wnt act 52.
